This excerpt belongs to a sample that is enriched for hits.
PostGolgi ctrl – inhibits growth of the yeast control strain; efflux-deficient yeast background strain, growth absorbance A615, 16 h; inhibition, % at 10 µM; actives 5% (n = 98,000); AID 738
S1P2 blocker – antagonists of human S1P2 receptor | O95136 | cell-based S1P2 antagonist assay, inhibition at 5 uM | inhibition, % at 5 µM | actives 0.21% (n = 97,000) | AID 736; in the data active = inhibition above about 45%;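 also: CRE beta-lactamase reporter cells expressing human S1P2 stimulated with S1P; 0% = agonist at EC80 alone and 100% = agonist plus reference antagonist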
Target sequence (O95136 whole entry, looked up): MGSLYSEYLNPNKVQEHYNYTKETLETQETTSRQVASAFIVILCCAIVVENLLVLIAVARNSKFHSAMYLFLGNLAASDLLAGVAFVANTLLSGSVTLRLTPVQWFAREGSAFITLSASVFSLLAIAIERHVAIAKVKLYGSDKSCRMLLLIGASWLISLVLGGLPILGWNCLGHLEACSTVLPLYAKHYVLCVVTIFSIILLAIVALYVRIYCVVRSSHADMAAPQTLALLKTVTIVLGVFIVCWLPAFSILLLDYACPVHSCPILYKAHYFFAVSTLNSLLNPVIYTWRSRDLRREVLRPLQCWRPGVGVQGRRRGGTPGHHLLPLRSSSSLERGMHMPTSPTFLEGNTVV
S1P2 agonist – activates the human S1P2 receptor | S1P2-expressing cell line, agonist reporter read-out | activation, % at 4.5 µM | actives 0.46% (n = 97,000) | O95136; in the data active = activation above about 16%;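 also: 0% = vehicle low control and 100% = maximal reference agonist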
PostGolgi yeast – growth inhibition of a yeast mutant, post-Golgi transport screen | inhibition, % at 10 µM | actives 0.9% (n = 98,000) | post-Golgi transport phenotypic cell assay | AID 739;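 also: yeast cells grown in 1536-well plates; yeast grown about 18 h at 30C before absorbance read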
GALR2 agonist – activates the human galanin receptor 2; GALR2-expressing cells, agonist activation read-out; activation, % (test concentration not listed); actives 0.48% (n = 140,000); in the data active = activation above about 5%, passing the limit was not always enough;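 also: 0% = vehicle buffer wells and 100% = reference agonist at full effect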
GALR2 blocker – GALR2 (human) receptor antagonism. GALR2-expressing cells, antagonist mode. AID 828. actives 0.39% (n = 140,000). inhibition, % at 4 µM; in the data active = inhibition above about 27%;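 also: cells stimulated with galanin 1-16 at roughly its EC80; 0% = agonist challenge control and 100% = basal control without agonist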
* hit, by the source's call; . = no result shown. Rule as the data show it, unless noted: active = inhibition above about 30%; inactive = the rest.

SMILES	PostGolgi ctrl	S1P2 blocker	S1P2 agonist	PostGolgi yeast	GALR2 agonist	GALR2 blocker
Cc1ccc(CNc2ccc(N3C(=O)CCCC3=O)cc2[N+](=O)[O-])cc1	.	.	.	.	1	11
CCn1c(SCC(=O)Nc2cc(C)on2)nc2c(c1=O)SC(C)C2 (configuration not stated)	21	10	-6	7	0	1
CCc1ccc(NC(=O)C(=O)NNC(=O)COc2cccc(OC)c2)cc1	.	.	.	.	-3	14
CCOC(=O)c1[nH]c2ccccc2c1CCCN1C(=O)c2ccccc2C1=O	17	-11	-5	4	1	1
Oc1ccc(Cl)cc1CNc1ccc(Br)cn1	48*	-6	-4	0	-3	8
COc1ccc(CNC(=O)CN(Cc2ccc(Cl)cc2)S(=O)(=O)c2ccccc2)cc1	39*	-2	-5	-7	-1	-7
CCN1C(=O)S/C(=C\c2ccc(N3CCOCC3)cc2C)C1=O	35*	-13	-3	8	-2	-5
Cc1ccc(C)c2c1[nH]c1ccc([N+](=O)[O-])cc12	54*	-1	-3	9	1	5
Cn1c(CO)cnc1SCc1ccc(Cl)cc1	9	4	1	2	0	-8
COc1ccc(CC(=O)NC(=S)Nc2ccc(S(=O)(=O)NC(C)(C)C)cc2)cc1	38*	-5	-6	3	2	5
c1ccc(-c2nc(N3CCN(c4ccccc4)CC3)nc(-n3ccnc3)n2)cc1	54*	-10	-6	5	-1	0
CN(CC(=O)Nc1nc2ccccc2s1)S(=O)(=O)c1ccc(Cl)cc1	31*	-3	-6	2	-1	0
CC1(NC(=O)CC[N+](C)(C)CCO)CS(=O)(=O)CC1S(=O)(=O)[O-] (configuration not stated)	.	.	.	.	0	-2
O=Cc1cn(-c2ccccc2)nc1-c1cc2cc(O)ccc2oc1=O	4	0	8	10	8	7
Cc1cc(C)n(C(=O)c2ccc(C)c(S(=O)(=O)N3CCCC3)c2)n1	32*	-16	2	-6	-1	-12
Cc1ccc(C(=O)N2CCN(C)CC2)cc1S(=O)(=O)N1CCCCC1	4	.	.	-2	0	2
CC1=C(C(=O)Nc2ccc(C)cc2C)C(c2ccc(C)o2)NC(=S)N1 (configuration not stated)	.	.	.	.	-2	21
O=C(CSc1ccc2ccccc2n1)c1ccc2c(c1)OCO2	32*	-5	-1	9	0	-21
CCOC(=O)C1=NN(C(C)=O)C2(CC(=O)N(c3ccc(C)c(C)c3)C2=O)C1 (configuration not stated)	.	.	.	.	0	-18
Cc1cccc(C)c1N(CC(=O)Nc1cc(Cl)ccc1Oc1ccccc1)S(C)(=O)=O	50*	1	-9	3	-2	-4
COC(=O)c1ccc(CSc2nnc(Nc3ccc(C)cc3)s2)o1	5	-3	-7	-7	-4	8
Cc1cccc(-n2c(=S)[nH]c3c(oc4ccccc43)c2=O)c1	.	.	.	.	0	6
CC1CCN(C(=O)c2cc(-c3ccccc3O)on2)CC1	35*	20	-3	-10	-1	-8
O=S(=O)(c1ccc2ccccc2c1)N1CCC(c2nc(-c3ccncc3)no2)CC1	.	-2	-8	.	-2	7
Cc1nc(-c2ccc(O)c(O)c2)cs1	10	18	-3	-2	-1	-9
SMILES	PostGolgi ctrl	S1P2 blocker	S1P2 agonist	PostGolgi yeast	GALR2 agonist	GALR2 blocker
COc1ccc(S(=O)(=O)Nc2cc3c4c(oc3c3ccccc23)CCCC4=O)cc1	45*	-6	-5	2	0	-7
Cc1ccc(N2CCN(C(=O)c3ccccc3F)CC2)c(C)c1	42*	-3	-2	-1	-2	5
COCCCNC(=S)NC(=O)c1ccc(C)cc1	.	.	.	.	-2	19
Cc1ccc(C)c(Cc2c(C)nc3c(C(=O)NCc4ccc5c(c4)OCO5)cnn3c2C)c1	57*	7	-2	4	1	-1
CCOc1ccc(OCC)c(NC(=O)CN2CCN(c3cccc(C)c3)C(C)C2)c1 (configuration not stated)	30*	18	-3	2	0	4
Cc1ccnc2nc(C(=O)OCC(=O)NCCc3ccccc3)nn12	.	.	.	.	-1	-2
CC1CCC2C(C1)c1sc(=O)[nH]c1SC2(C)C (configuration not stated)	66*	-4	-2	5	-1	-10
COc1ccc(C2=NC(C(F)(F)F)(C(F)(F)F)c3c(n(C)c(=O)n(C)c3=O)N2)cc1	9	-16	-8	92*	-1	3
Cc1cc(SCC(=O)N2CCC(c3noc4ccc(F)cc34)CC2)nc2ccccc12	34*	14	-8	10	-1	5
OC(CC1CC12c1ccccc1-c1ncccc12)(c1ccccc1)c1ccccc1 (configuration not stated)	45*	3	-2	0	-1	-5
Cc1ccc(-n2ncc3c(=O)n(CC(=O)N4CCCc5ccccc54)cnc32)cc1C	.	3	-4	.	0	-16
COc1ccc(NC(=O)NN(C(=O)c2ccccc2)C(C)(C)C)cc1	.	.	.	.	1	7
CSc1ccccc1C(=O)Nc1nccs1	5	-14	4	-8	-1	12
Fc1ccc(-c2csc3ncnc(N4CCc5ccccc5C4)c23)cc1	.	.	.	.	0	3
Cc1ccc(C(=O)NCc2ccco2)cc1S(=O)(=O)N1CCCCC1	-3	-9	-4	-9	0	7
O=C(NC1CCCC1)C(c1ccc(F)cc1)N(Cc1ccccc1Cl)C(=O)CCl (configuration not stated)	.	.	.	.	-1	15
O=[N+]([O-])c1ccc2nccn2c1	17	14	0	3	-2	-4
CCOC(=O)c1cc2c(=O)n3ccccc3nc2n(CC2CCCO2)c1=NC(C)=O (configuration not stated)	.	-46	26*	.	24*	-20
Cc1ccc(/C=C2/NC(=O)N(Cc3ccc(Br)cc3)C2=O)o1	.	.	.	.	6.1*	22
O=C(CCc1ccc(S(=O)(=O)NCCc2ccccc2)cc1)NCc1ccco1	.	-3	-2	.	0	-4
Oc1ccc(C(=S)N2CCCCCC2)cc1	30*	12	-8	-20	-2	10
Cc1nnsc1C(=O)NNS(=O)(=O)c1ccccc1	38*	19	-6	2	-3	3
Cc1ccc([N+](=O)[O-])cc1N=C(c1cccc(Br)c1)N1CCOCC1	34*	-9	-6	23	-2	-2
O=C(Nc1cccc(C(F)(F)F)c1)c1ccc(Cn2cc(Br)cn2)o1	38*	10	-5	6	-1	5
CC(=O)Oc1c(Cl)cc(Cl)cc1/C=C/c1ccc2ccccc2n1	54*	-4	-6	-5	-4	16

High-throughput results deposited in PubChem BioAssay by several laboratories.
